Test results: PubChem BioAssay AID449762 (Southern Research Specialized Biocontainment Screening …, 2010)
About 1,900 (0.58%) of roughly 330,000 compounds were called active. Not shown: some 4% with an inconclusive outcome. Cut-off read from the data, not from the text of the source: inconclusive = inhibition above about 70% without an active follow-up result; inactive = below that. These entries were drawn from the full list. Potency and affinity values are given separately.

Assay: M. tuberculosis growth inhibition, HTS (AID 449762);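 note: bacterial growth assessed after seven days of incubation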
Details: M. tuberculosis H37Rv growth inhibition, 7H9 media; at 25 µM; stronger effect = higher value

| SMILES | inhibition |
| --- | --- |
| CCOC(=O)c1sc(SCC(=O)Nc2ccc(N(C)C)cc2)nc1N | 1.23% (inactive) |
| CCOC(=O)CSc1nnc(N)s1 | -0.59% (inactive) |
| CCOC(=O)c1sc(NCCNc2nc(C)c(C(=O)OCC)s2)nc1C | -6.54% (inactive) |
| COc1ccc(NC(=O)CSc2nc(N)c(C(=O)Nc3ccc(N(C)C)cc3)s2)cc1 | 15.8% (inactive) |
| COc1cccc(CN(C)CC(=O)Nc2c(C)cccc2C(C)C)c1 | 1.22% (inactive) |
| O=C(c1csc2ccccc12)N1CCN(c2ccc(Cl)c(Cl)c2)CC1 | 2.65% (inactive) |
| NC(CS(=O)O)C(=O)O (stereo not given) | 5.82% (inactive) |
| N[C@@H](Cc1cc(Br)c(O)c(Br)c1)C(=O)O | 1.75% (inactive) |
| N[C@@H](Cc1cc(I)c(O)c(I)c1)C(=O)O | -4.28% (inactive) |
| N[C@@H](Cc1ccc(N(CCCl)CCCl)cc1)C(=O)O | -2.59% (inactive) |
| Cc1ccc(C(=O)NCC(=O)OCC(=O)c2ccc(Cl)s2)cc1 | 13.4% (inactive) |
| O=C(NC1CCSc2ccccc21)c1cc(S(=O)(=O)N2CCOCC2)ccc1F (stereo not given) | -1.41% (inactive) |
| O=C(NC1CC1)c1cc(=O)c2ccccc2o1 | -13.4% (inactive) |
| COc1cc2c(cc1Cl)C(=O)C(F)(c1ccccc1)C(=O)N2 (stereo not given) | -6.77% (inactive) |
| Cc1nnc(SCc2ccc(C(=O)Nc3cc(Cl)ccc3C)cc2)s1 | -1.77% (inactive) |
| COc1ccc(OC)c(NC(=O)c2ccc(CSc3nnc(C)s3)cc2)c1 | 49.4% (inactive) |
| CCOc1ccc(NC(=O)CSc2nnc(COc3c(C)cccc3C)o2)cc1 | -12.7% (inactive) |
| COc1cc(NC(=O)Cc2ccccc2)c(C(=O)O)cc1OC | 5.42% (inactive) |
| COc1ccc(-n2nnnc2CNC(=O)C(=O)c2c[nH]c3ccccc23)cc1 | 1.52% (inactive) |
| COc1ccc(-c2c(-c3ccccc3OC)sc3ccccc23)cc1OC | 11.5% (inactive) |

| SMILES | inhibition |
| --- | --- |
| CCOC(=O)Cc1cn(C(=O)OC(C)(C)C)c2ccccc12 | -4.41% (inactive) |
| CC(=O)c1ccc(NC(=O)CNCc2cccs2)cc1 | -3.9% (inactive) |
| Cc1ccc(NC(=O)CNCc2cccs2)c(Br)c1 | 1% (inactive) |
| CSCCC(NC(=O)c1ccco1)C(=O)NC1CCC(C)CC1 (stereo not given) | -5.12% (inactive) |
| O=S(=O)(c1ccc2c(c1)OCCO2)C1CCC(S(=O)(=O)c2c(F)cccc2F)CC1 (stereo not given) | -1.16% (inactive) |
| CC[n+]1c(/C=C/N(C)c2ccccc2)oc2ccc(F)cc21 | -7.16% (inactive) |
| CC[n+]1c(/C=C/N(C)c2ccccc2)oc2ccc(Cl)cc21 | -7.91% (inactive) |
| COC(=O)c1ccc(NC(=O)CSc2nnc(C)n2CC2CCCO2)cc1 (stereo not given) | -1.12% (inactive) |
| CC(OC(=O)c1cccc(NS(C)(=O)=O)c1)C(=O)Nc1ccc2c(c1)OCO2 (stereo not given) | -1.53% (inactive) |
| Cc1cc(C(=O)N/N=C/c2c(C)nn(-c3ccccc3)c2C)n[nH]1 | -1.35% (inactive) |
| Cc1nn(-c2ccccc2)c(C)c1/C=N/NC(=O)c1cc(O)cc(O)c1 | 0.86% (inactive) |
| Cc1ccc(/C=N/NC(=O)CSc2nc3ccccc3c(=O)n2-c2ccccc2C)s1 | 6.56% (inactive) |
| Cc1ccc(-n2c(SCC(=O)N/N=C/c3c(C)nn(-c4ccccc4)c3C)nc3ccccc3c2=O)cc1 | 12% (inactive) |
| CCCCNC(=O)CSc1nnc(Cc2ccc(Cl)c(Cl)c2)c(=O)[nH]1 | 4.24% (inactive) |
| O=c1ccc(=O)n2n1CC(O)C2 | 1.79% (inactive) |
| Cc1cc(Cl)c(S(=O)(=O)Nc2ccc(S(=O)(=O)N3CCOCC3)cc2)cc1OCC(N)=O | 5.99% (inactive) |
| CC(C)Cn1c(N)c(C(=O)COC(=O)Cc2cccc(C(F)(F)F)c2)c(=O)n(C)c1=O | 3% (inactive) |
| CCOC(=O)N/N=C(C)/C=C/c1ccccc1 | -3.41% (inactive) |
| Cc1ccc(OCC(=O)NCc2cccnc2)cc1 | -0.13% (inactive) |
| CC1CCN(C(=O)c2ccc(CSc3nc4ccncc4n3Cc3ccc(F)cc3)cc2)CC1 | -5.51% (inactive) |

| SMILES | inhibition |
| --- | --- |
| CCCOc1ccc(CC(=O)NCC2(c3ccccc3)CCOCC2)cc1OC | 5.05% (inactive) |
| Cc1ccc(N(CC(=O)NC2CCCC2)C(=O)CCC(=O)Nc2nccs2)cc1C | -7.45% (inactive) |
| O=C(CN1CCC(n2nnc3ccccc32)CC1)NCc1cccs1 | -0.03% (inactive) |
| C=CCNC(=O)CN1CCC(n2nnc3cc(C(F)(F)F)ccc32)CC1 | -4.99% (inactive) |
| O=C(CN1C(=O)/C(=C/c2ccccc2)SC1=S)NC1C=CS(=O)(=O)C1 (stereo not given) | 2.53% (inactive) |
| COc1cccc(C2C3=C(N=c4s/c(=C\c5ccccc5O)c(=O)n42)c2ccccc2CC3)c1OC (stereo not given) | 4.34% (inactive) |
| COc1cccc(C2C3=C(N=c4s/c(=C\c5ccc(O)cc5)c(=O)n42)c2ccccc2CC3)c1OC (stereo not given) | 65.1% (inactive) |
| COc1ccccc1NC(=O)c1ccccc1C(=O)N(C)Cc1ccccc1 | -2.3% (inactive) |
| Cc1cc(C)nc(SCC(=O)O)n1 | 0.26% (inactive) |
| O=C(c1ccc2nc[nH]c2c1)N1CCc2ccccc2C1 | -3.52% (inactive) |
| Cc1ccc(NC(=O)CN(C)C(=O)Cn2ncc(Cl)c(Cl)c2=O)cc1 | 28.7% (inactive) |
| CCC(=O)Nc1ccc(C(=O)Cn2ncc(Cl)c(Cl)c2=O)cc1 | -3.99% (inactive) |
| COc1ccc(CCC(=O)NCCCNC(=O)CCc2ccc(OC)cc2)cc1 | 8.41% (inactive) |
| CCCCc1cc(=O)oc2cc(C)cc(OC(C)C(=O)NC(Cc3c[nH]c4ccc(O)cc34)C(=O)O)c12 (stereo not given) | -11.4% (inactive) |
| O=C(COC(=O)c1ccccc1Br)Nc1ccc(F)cc1 | 45.4% (inactive) |
| O=C(Nc1ccc(F)cc1)c1cccc(NC(=O)C2C3CC4OC(=O)C2C4C3)c1 (stereo not given) | -6.31% (inactive) |
| O=C1CC(/C=C/c2ccccc2)=Nc2ccccc2N1 | -1.18% (inactive) |
| O=C1CC(/C=C/c2ccncc2)=Nc2ccccc2N1 | -0.65% (inactive) |
| CCCCNS(=O)(=O)c1ccc(NC(=O)Cc2ccc(OC)cc2)cc1 | -0.2% (inactive) |
| O=C(NCCCN1CCOCC1)c1cc(S(=O)(=O)N2CCOCC2)ccc1Cl | -0.79% (inactive) |
